From PubChem BioAssay AID602256 (National Center for Advancing Translational Sciences (NCATS), 2012)
Results filed as inconclusive are left out. Values without a mark were called inactive. Activity calls are given as the source filed them. The call rests on the fitted dose curve; in most records, active means well fitted curve in the direction sought with a large enough effect; inconclusive means small, poorly fitted or top-dose-only effect, or another doubt; inactive means no such curve, though single readings can be large or run the other way.

biological target: Relaxin receptor 1 (Homo sapiens) (UniProt Q9HBX9); assay: qHTS Assay for Agonists of the Relaxin Receptor RXFP1: RXFP1 SAR; conditions: HEK293T-RXFP1 cAMP TR-FRET, 30 min; efficacy: active compounds read high
Sequence (Q9HBX9 whole entry, looked up): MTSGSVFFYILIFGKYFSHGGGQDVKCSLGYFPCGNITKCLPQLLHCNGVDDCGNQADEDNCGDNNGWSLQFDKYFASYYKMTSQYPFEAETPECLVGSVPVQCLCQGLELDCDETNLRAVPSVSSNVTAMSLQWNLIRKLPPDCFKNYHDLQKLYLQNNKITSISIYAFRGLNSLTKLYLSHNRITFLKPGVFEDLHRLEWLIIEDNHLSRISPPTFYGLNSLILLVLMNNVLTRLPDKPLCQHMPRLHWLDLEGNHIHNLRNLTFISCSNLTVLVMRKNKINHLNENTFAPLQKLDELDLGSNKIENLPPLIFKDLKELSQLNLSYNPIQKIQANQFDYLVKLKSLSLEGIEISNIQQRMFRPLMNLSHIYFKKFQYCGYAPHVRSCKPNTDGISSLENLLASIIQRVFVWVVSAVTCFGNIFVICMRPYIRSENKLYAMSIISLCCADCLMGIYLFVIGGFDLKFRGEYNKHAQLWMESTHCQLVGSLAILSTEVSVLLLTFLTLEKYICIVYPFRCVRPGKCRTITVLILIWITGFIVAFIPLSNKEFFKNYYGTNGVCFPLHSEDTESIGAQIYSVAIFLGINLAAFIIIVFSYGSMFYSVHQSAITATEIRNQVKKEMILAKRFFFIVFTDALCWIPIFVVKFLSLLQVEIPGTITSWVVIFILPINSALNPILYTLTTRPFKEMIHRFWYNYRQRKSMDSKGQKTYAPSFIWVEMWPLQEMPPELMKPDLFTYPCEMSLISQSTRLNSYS
Excerpt: The relaxin hormone is involved in the variety of biological functions in normal tissues and diseases. The role of relaxin is well-established in female reproduction and parturition, mammary gland and endometrial development, maintenance of myometrial quiescence during pregnancy. Relaxin signaling through its G protein-coupled receptor (GPCR) RXFP1 results in ECM remodeling through regulation of collagen deposition, cell invasiveness, proliferation and overall tissue homeostasis. […] Recombinant human relaxin (rhRlx) is currently being tested in clinical trials as a protective agent in congestive heart failure, in treating severe preeclampsia, and as an anti-fibrotic agent in systemic sclerosis. Upon relaxin binding RXFP1 activation leads to the activation of adenylate cyclase (AC) via Gs. cAMP will activate PKA, which phosphorylates many signaling proteins. Thus, detection of cAMP increase is an easy and reliable indication of relaxin receptor activation. To screen for agonists of the relaxin receptor, a HEK293T cell line stably transfected with RXFP1 was used. RXFP1 activation was assayed by changes in cAMP levels as detected with a time-resolved fluorescence energy transfer (TR-FRET) cAMP detection kit. NIH Chemical Genomics Center [NCGC] NIH Molecular Libraries Probe Production Centers Network [MLPCN] MLPCN Grant: R03 MH085705-01A1 Assay Submitter (PI): Alexander Agoulnik
This is a cell-based assay for cAMP second messenger response to screen for agonists of the RXFP1 receptor. The assay was conducted in the presence of a PDE4 inhibitor (Ro 20174). The cells were lysed and the cAMP levels were measured with a TR-FRET cAMP kit. Presence of cAMP in the cell lysate disrupts binding between the cryptate-labeled anti-cAMP and d2-labeled cAMP pair, leading to a decrease in the TR-FRET signal. Data were normalized to the controls for basal activity (buffer only) and 100% activity (29 nM porcine relaxin). The EC50 values were determined from concentration-response data modeled with the standard Hill equation 1536-well assay protocol for the HEK293 RXFP1 cAMP assay: (1) Add 3 ul HEK293 RXFP1 cell culture. 2000 cells/well in DMEM/F12, 10% FBS, 1x Pen/Strep (dispensed offline with MultiDrop Combi). (2) Incubate 16-24 hr at 37C, 5% CO2. (3) Add 1 ul 400uM Ro20174 in DPBS, 0.05% BSA, 0.005% Tween 20. (3) Add 23 nl compounds in DMSO solution. Final concentration was 0.5 - 58 uM. (4) Incubate 30 min at 37C, 5% CO2. (5) Add 1 ul cAMP-d2 in lysis buffer (HTRF cAMP HiRange kit, CisBio). (6) Add 1 ul anti-cAMP antibody-cryptate in lysis buffer (HTRF cAMP HiRange kit, CisBio). (7) Incubate 30 min at room temperature. (6) Detect the assay plate in a ViewLux plate reader (PerkinElmer) with Ex=320 nm, Em1=615 nm and Em2=665 nm. Keywords: relaxin, RXFP1, RXFP2, G-protein coupled receptor, cAMP, agonist, high throughput screening, MLSMR, MLSCN, NIH Roadmap, qHTS and NCGC

Row | Structure (SMILES) | Potency | efficacy [%]
1 | CCOc1ccccc1C(=O)NCCC(=O)Nc1cccc(S(=O)(=O)C(F)(F)F)c1 | 4.71 µM (active) | –
2 | O=C(Nc1cccc([N+](=O)[O-])c1)c1ccccc1NC(=O)C1CCCCC1 | 5.93 µM (active) | –
3 | CN(C)CCOc1ccccc1C(=O)Nc1ccccc1C(=O)Nc1cccc(C(F)(F)F)c1 | 3.74 µM (active) | –
4 | COc1ccccc1Nc1ccccc1C(=O)Nc1cccc(C(F)(F)F)c1 | 4.71 µM (active) | –
5 | CCC(CC)C(=O)Nc1ccccc1C(=O)Nc1cccc(C(F)(F)F)c1 | 5.29 µM (active) | –
6 | O=C(Nc1cccc(F)c1)c1ccccc1NC(=O)C1CCCCC1 | 13.3 µM (active) | –
7 | COc1ccccc1C(=O)Nc1cccc(C(=O)Nc2cccc(C(F)(F)F)c2)c1 | – | 1.37
8 | O=C(Nc1ccccc1C(=O)Nc1cccc(C(F)(F)F)c1)c1cccnc1 | 5.93 µM (active) | –
9 | O=C(Nc1cccc(C(F)(F)F)c1)c1ccccc1NC(=O)C1CCCCCC1 | 2.11 µM (active) | –
10 | CCOc1ccccc1-c1nc2c(C(=O)Nc3cccc(S(=O)(=O)C(F)(F)F)c3)cccc2[nH]1 | – | 4.9
11 | COc1ccccc1-c1ccccc1C(=O)Nc1cccc(C(F)(F)F)c1 | – | -3.31
12 | O=C(Nc1ccccc1C(=O)Nc1cccc(C(F)(F)F)c1)c1ccccc1 | 1.33 µM (active) | –
13 | COc1cccc(C(=O)Nc2ccccc2C(=O)Nc2cccc(C(F)(F)F)c2)c1 | 1.88 µM (active) | –
14 | CCCOc1ccccc1C(=O)Nc1ccccc1C(=O)Nc1cccc(S(=O)(=O)C(F)(F)F)c1 | 0.0529 µM (active) | –
